GPR151 activ: activators of human GPR151; PathHunter beta-arrestin GPR151 cells, luminescence; activation, % at 11.2 µM; actives 1% (n = 650,000); AID 1508602; in the data active = activation above about 4.9%
TEAD-YAP inh: TEAD-YAP interaction inhibition | actives 1.4% (n = 640,000) | AID 1259422 | HEK-TIYL cells, TEAD-Gal4/YAP UAS-luciferase luminescence | inhibition, % at 9.12 µM; in the data active = inhibition above about 32%
MITF primary: human MITF inhibition, primary screen. O75030. AlphaScreen MITF homodimerization, bead proximity signal. inhibition, % at 2.6 µM. actives 0.91% (n = 650,000). AID 1259374; in the data active = inhibition above about 50%
Target sequence (O75030 whole entry, looked up): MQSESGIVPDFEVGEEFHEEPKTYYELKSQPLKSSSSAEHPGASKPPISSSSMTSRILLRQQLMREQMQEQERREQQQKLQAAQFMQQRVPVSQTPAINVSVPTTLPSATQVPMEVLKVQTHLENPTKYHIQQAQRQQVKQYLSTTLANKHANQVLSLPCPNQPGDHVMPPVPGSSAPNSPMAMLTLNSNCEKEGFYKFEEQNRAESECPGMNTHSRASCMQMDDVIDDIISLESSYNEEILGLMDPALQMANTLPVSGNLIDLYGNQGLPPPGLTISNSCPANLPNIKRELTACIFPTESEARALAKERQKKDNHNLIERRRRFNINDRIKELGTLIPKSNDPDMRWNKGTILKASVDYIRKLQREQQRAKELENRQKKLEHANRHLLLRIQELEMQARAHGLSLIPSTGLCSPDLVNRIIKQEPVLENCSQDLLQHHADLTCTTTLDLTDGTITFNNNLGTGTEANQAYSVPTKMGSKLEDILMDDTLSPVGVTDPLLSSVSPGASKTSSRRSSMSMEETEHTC
FBW7 act: activators of human E3 ligase FBW7; Q969H0; AlphaScreen FBW7–phospho-cyclin E peptide binding, activator screen; normalized activity (activation), % at 26.1 µM; actives 0.13% (n = 650,000); AID 1259310; in the data active = normalized activity above about 1.9%;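 also: purified mutant Fbw7 with reduced substrate affinity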
GPR151 conf act: confirmation of human GPR151 activators; shares compounds with GPR151 activ; GPR151 PathHunter beta-arrestin cells, luminescence, 90 min; % of EA-reagent control over plate median; activation, % at 11.2 µM; 6,700 tested, under 10 active;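 active = mean percent activation across replicates above the confirmation screen cutoff of 4.91%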
GPR119 counter: GPR119 activation, counter-screen for GPR151 activators; shares compounds with GPR151 activ; GPR119 PathHunter beta-arrestin cells, luminescence, 90 min; 0 = compound-well median, 100 = enzyme-acceptor control; activation, % at 11.2 µM; actives 0.3% (n = 6,700); AID 1508611;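 active = mean percent activation in the counterscreen above 29.09%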;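 also: counterscreen on off-target GPR119 to flag nonselective hits from the GPR151 activator screen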
Large screens that a line does not name were inactive (follow-up assays come after a bar, where shown). Shown are actives, neighbours in structure and some others; about 3.5% of the full set was active somewhere.

COc1ccc(CC(=O)Nc2ncc3ccc(-c4cn[nH]c4)cc3c2C#N)cc1	none
CN(C)S(=O)(=O)c1ccc(/C(O)=C2/C(=O)C(=O)N(CCN3CCOCC3)C2c2cccc(Br)c2)cc1 (stereo unspecified)	none
O=S(=O)(c1ccc(Cl)cc1)N1CCC(n2nnc3cc(C(F)(F)F)ccc32)CC1	none
Cc1ccc(NC(=O)CN(C)S(=O)(=O)c2ccc(Br)cc2)cc1C	none
Cc1oc2cc(OCC(=O)O)ccc2c(=O)c1-c1ccc(Br)cc1	none
CC1=C(C(=O)Nc2c(F)cccc2F)C(c2ccc(N(C)C)cc2)C2=C(CC(C)(C)CC2=O)N1 (stereo unspecified)	none
O=C1N[C@@H](Cc2cnc[nH]2)C(=O)N2CCN(C(=O)c3ccc(F)cc3)C[C@H]12	GPR151 activ 6.0 | GPR151 conf act inactive | GPR119 counter inactive
COc1ccccc1-c1cc(C(=O)N2CCN(C)CC2)no1	none
OC(COc1ccccc1CN1CCCC1)CN1CCc2ccccc2C1 (stereo unspecified)	GPR151 activ 8.9 | GPR151 conf act inactive | GPR119 counter inactive
CN(CCC#N)C(=O)COc1cc(F)ccc1[N+](=O)[O-]	none
O=C(NCCN1CCCCCC1)c1ncoc1-c1ccc(Cl)cc1	GPR151 activ 5.9 | GPR151 conf act inactive | GPR119 counter inactive
Cn1c(SCCC(=O)O)nnc1-c1cccc([N+](=O)[O-])c1	none
O=C1CCCN1CCn1cnc2c(NCCOc3ccccc3)nc(N3CCc4ccccc4C3)nc21	GPR151 activ 15 | GPR151 conf act inactive | GPR119 counter inactive
CCOC(=O)c1ccc(NC(=O)C(C)N(c2ccc(C)c(C)c2)S(C)(=O)=O)cc1 (stereo unspecified)	GPR151 activ 5.1 | GPR151 conf act inactive | GPR119 counter inactive
O=C(CN(C(=O)c1csnn1)c1ccc(F)cc1)NCc1ccccc1	GPR151 activ 5.6 | GPR151 conf act inactive | GPR119 counter inactive
CCC(=O)N1CCN(c2ccc(NC(=O)c3cccs3)cc2)CC1	GPR151 activ 9.2 | GPR151 conf act inactive | GPR119 counter inactive
CCNC(=O)C1=C2c3ccccc3CC(C)(C)N2C(=O)C1=O	GPR151 activ 6.1 | GPR151 conf act inactive | GPR119 counter inactive
Cn1c(C(=O)Nc2ccc(Oc3ccccc3)cc2)cc2c(=O)n3ccccc3nc21	GPR151 activ 5.9 | GPR151 conf act inactive | GPR119 counter inactive
CCOC(=O)c1cnc2ccc(OCC)cc2c1NCCc1ccccc1	none
CCCc1[nH]n(-c2ccc(F)cc2)c(=O)c1C=NCCc1ccc(S(N)(=O)=O)cc1	none
NC(=O)c1c(NC(=O)C2CC(=O)N(c3ccc4c(c3)OCCO4)C2)sc2c1CCCC2 (stereo unspecified)	none
Cc1cccc2cc(CN(CCc3ccccc3)C(=O)c3ccncc3)c3nnnn3c12	none
Cn1c2ccccc2n2cc(-c3ccccc3)nc12	none
NC(=O)c1ccccc1Nc1nc(Nc2ccc(N3CCOCC3)c(Cl)c2)ncc1Cl	none
CCc1c(C#N)c(N)nc(SCC(=O)c2cc3ccccc3oc2=O)c1C#N	GPR151 activ 9.9 | GPR151 conf act inactive | GPR119 counter inactive
O=C(CSCc1ccc(Cl)cc1)NCCSCc1ccco1	GPR151 activ 7.8 | GPR151 conf act inactive | GPR119 counter inactive
COc1ccc(Cc2nc3c4cnn(-c5ccc(Cl)cc5)c4ncn3n2)cc1OC	none
CCOc1ccc(-c2nnn(CC(C)=O)n2)cc1OCC	none
CCOc1ccc(NC(=O)CN2N=NC3C(=O)N(c4ccc(Cl)cc4)C(=O)C32)cc1 (stereo unspecified)	GPR151 activ 5.7 | GPR151 conf act inactive | GPR119 counter inactive
O=c1nc2n(c3ccccc13)Cc1ccccc1-2	none
CCOc1ccccc1NC(=O)NNC(=O)Cc1ccc(Cl)c(Cl)c1	none
O=C(c1cc(Cl)ccc1Cl)N(CCn1cccn1)c1nc2c(F)cccc2s1	GPR151 activ 6.1 | GPR151 conf act inactive | GPR119 counter inactive
COc1ccc(C(=O)C[n+]2cc(Cl)c(N)c(Cl)c2)cc1	none
Cc1ccc(-n2c(CNS(C)(=O)=O)nnc2SCc2ccc(F)cc2)cc1	GPR151 activ 4.9 | GPR151 conf act inactive | GPR119 counter inactive
Cc1n[nH]c(C)c1CCC(=O)O	GPR151 activ 4.9 | GPR151 conf act inactive | GPR119 counter inactive
Cc1cccc(-n2cc(-c3ccccc3)nc2SCC(=O)Nc2ccc(Cl)cc2)c1	GPR151 activ 6.3 | GPR151 conf act inactive | GPR119 counter inactive
Cc1ccc2nc(-c3cc(N)ccc3Cl)oc2c1	none
CCOc1cc(C)c(C(C)C)cc1S(=O)(=O)NC1CC(C)(C)NC(C)(C)C1	GPR151 activ 7.9 | GPR151 conf act inactive | GPR119 counter inactive
O=C(Nc1nnc(COc2ccc(F)cc2)s1)c1ccc([N+](=O)[O-])cc1	none
COc1ccccc1NCC(=O)N/N=C/c1ccccc1O	none
CC(C)CCn1c(-c2ccccc2)nc2ccccc21	GPR151 activ 8.6 | GPR151 conf act inactive | GPR119 counter inactive
CN(C)/C=C1\N=C(c2ccccc2F)OC1=O	GPR151 activ 6.9 | GPR151 conf act inactive | GPR119 counter inactive
O=C(Nc1cccc(Cl)c1Cl)c1ccc([N+](=O)[O-])cc1[N+](=O)[O-]	none
Cc1ccc(CSc2nc3[nH]ncc3c(=O)n2-c2cccc(C)c2)cc1	GPR151 activ 9.0 | GPR151 conf act inactive | GPR119 counter inactive
COc1ccc(CN2CCN(CCCc3ccccc3)C(CCO)C2)c(OC)c1 (stereo unspecified)	GPR151 activ 5.0 | GPR151 conf act inactive | GPR119 counter inactive
COc1cccc(C2=N/C(=C\c3cn(C(C)=O)c4ccccc34)C(=O)O2)c1	GPR151 activ 7.5 | GPR151 conf act inactive | GPR119 counter inactive
O=C(NCCCN1CCCC1=O)C1CCN(c2nnc(-n3cccc3)s2)CC1	none
CCOC(=O)c1sc(NC(C)=O)cc1C	none
Cc1n[nH]c(C)c1CCc1nc2c3ccccc3nc(NCc3ccc(F)cc3)n2n1	none
CC(C)C(=O)Nc1cccc(C(=O)N2CCCc3ccccc32)c1	GPR151 activ 6.5 | GPR151 conf act inactive | GPR119 counter inactive
Cc1ccc(Nc2nnc(SCC(=O)N3CCCC3)s2)cc1	GPR151 activ 5.6 | GPR151 conf act inactive | GPR119 counter inactive
O=C(CCc1nnc(-c2ccsc2)o1)N1CCCCC1CCc1ccccn1 (stereo unspecified)	GPR151 activ 6.5 | GPR151 conf act inactive | GPR119 counter inactive
Cc1ccc(-n2ncc3c(=O)n(CC(=O)Nc4cccc5ccccc45)cnc32)cc1C	GPR151 activ 6.7 | GPR151 conf act inactive | GPR119 counter inactive
CCC(=O)NC1(C(F)(F)F)N=C(c2ccccc2)NC1=O (stereo unspecified)	none

High-throughput results: PubChem, The Scripps Research Institute Molecular Screening Center
